# Reference: PubChem BioAssay AID1030 (National Center for Advancing Translational Sciences (NCATS), 2008)
# The whole screen tested about 220,000 compounds, of which about 16,000 (7.3%) were called active. Inconclusive results (about 25%) are left out. The call rests on the fitted dose curve; in most records, active means well fitted inhibition curve with a large enough effect (not every such curve was filed as active); inconclusive means small, poorly fitted or top-dose-only effect, or another doubt; inactive means no such curve, though single readings can be large or run the other way. The list comes from a sample in which actives are over-represented; it also holds similar structures and randomly drawn compounds. A call without a number means that no potency is given here. Square brackets hold non-standard residues; d marks the D form. Peptide text beside a SMILES is read from it. ξ: configuration not given here. ξM = CSCCC(N)C(=O)O
# Biological target: Aldehyde dehydrogenase 1A1 (Homo sapiens) (UniProt P00352)
# Experiment: qHTS Assay for Inhibitors of Aldehyde Dehydrogenase 1 (ALDH1A1)
# Conditions: Purified ALDH1A1, NADH fluorescence, propionaldehyde substrate; series mostly up to 75.3 µM
# Potency means the concentration at half of the fitted maximal effect.
# Aldehyde dehydrogenase 1A1 (Homo sapiens), sequence (P00352 whole entry, looked up): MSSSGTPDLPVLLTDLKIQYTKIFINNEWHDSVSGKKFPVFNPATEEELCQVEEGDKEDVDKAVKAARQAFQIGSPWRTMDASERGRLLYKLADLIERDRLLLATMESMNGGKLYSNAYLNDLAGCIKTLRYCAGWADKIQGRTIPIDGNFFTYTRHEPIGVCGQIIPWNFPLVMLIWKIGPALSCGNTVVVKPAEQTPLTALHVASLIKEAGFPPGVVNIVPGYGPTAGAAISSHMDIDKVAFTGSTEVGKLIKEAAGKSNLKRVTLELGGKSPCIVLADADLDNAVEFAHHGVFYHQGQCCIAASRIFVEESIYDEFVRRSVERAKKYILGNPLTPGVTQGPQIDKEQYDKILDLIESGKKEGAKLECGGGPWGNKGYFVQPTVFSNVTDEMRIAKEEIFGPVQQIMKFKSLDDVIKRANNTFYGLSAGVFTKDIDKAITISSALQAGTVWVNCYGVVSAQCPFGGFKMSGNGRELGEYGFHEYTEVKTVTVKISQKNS
row,SMILES,Potency
1,CN(C)C=NC(=O)c1cccn1-c1ncc(C(F)(F)F)cc1Cl,inactive
2,CCCC(=O)OCC(=O)Nc1cc(Cl)ccc1[N+](=O)[O-],inactive
3,O=C(CN1CCCCCC1)NCCN1C(=O)S/C(=C\c2ccccc2Cl)C1=O,inactive
4,CCOC(=O)c1c(N=CN(C)C)c(C#N)c2n1CCCC2,inactive
5,O=C(CC(NC(=O)c1ccccc1)c1ccccc1)Nc1ccc(F)c(F)c1 (stereo not given),inactive
6,CC1=C(C(=O)OC2CCCCC2)C(c2cccnc2)n2ncnc2N1 (stereo not given),20 µM (active)
7,CC(C)C[C@H](NC(=O)[C@H](O)[C@H](N)Cc1ccccc1)C(=O)O,inactive
8,Cc1ccc(C2=N/C(=C\c3ccc(OS(=O)(=O)c4ccc(C)cc4)cc3)C(=O)O2)cc1,25.1 µM (active)
9,Cc1cc(Cl)ccc1OCc1nc(-c2ccncc2)no1,inactive
10,O=S(=O)(NCCc1ccc(F)cc1)c1cccc2cccnc12,inactive
11,COc1ccccc1N1CCN(CCCCOc2ccc(F)cc2)CC1,25.1 µM (active)
12,CCCCNCc1ccc(SC)cc1,inactive
13,COc1cccc(Cn2c(=O)c(-c3cc(F)cc(F)c3)nc3cnc(OC)nc32)c1,inactive
14,COc1cccc(NC(=O)c2nn(C34CC5CC(CC(C5)C3)C4)cc2[N+](=O)[O-])c1,0.224 µM (active)
15,OCCCC1CCCCN1Cc1nc(Cc2ccccc2Cl)no1 (stereo not given),inactive
16,Cc1cc(C)n(CCNCc2c(C(=O)N3C[C@@H](C)O[C@@H](C)C3)nc3ccc(Cl)cn23)n1,inactive
17,CCC(c1nnnn1Cc1ccco1)N(CCc1ccccc1)Cc1cc2ccc(OC)cc2[nH]c1=O (stereo not given),10 µM (active)
18,CCOC(=O)CC1=CC(=O)Nc2ccccc2N1,inactive
19,O=C(O)C(c1ccccc1)C1(O)CCCCC1 (stereo not given),inactive
20,Cc1cccc(NC(=O)c2ccc(OCC(=O)NCc3ccccc3)cc2)c1C,inactive
21,Oc1ccccc1/C=N/n1c(-c2cccs2)n[nH]c1=S,15.8 µM (active)
22,CCSc1sc(CC)cc1C=O,inactive
23,Cc1ccc(C(=O)NCC2CCCO2)o1 (stereo not given),inactive
24,Cc1ccc(N(C(=O)Cc2cccs2)C(C(=O)NCC2CCCO2)c2ccncc2)cc1 (stereo not given),inactive
25,COC(=O)CNC(=O)C(CCSC)NC(C)=O (stereo not given) (Ac-[ξM]-Gly-OMe),inactive
26,Cc1nn(Cc2ccccc2)c2c1C(c1ccccc1)C(C#N)=C(N)O2 (stereo not given),7.08 µM (active)
27,CN(C)C(CNC(=O)c1ccc(S(=O)(=O)NCc2ccco2)cc1)c1ccccc1 (stereo not given),inactive
28,Cc1ccc(S(=O)(=O)N2CCC(C(=O)NCC3CCCO3)CC2)cc1 (stereo not given),inactive
29,CC(Sc1nnnn1C)C(=O)NC(=O)NC1CCCCC1 (stereo not given),inactive
30,O=C(CNCc1ccc(Cl)cc1)Nc1cccc(C(=O)O)c1,inactive
